Bioassay records: PubChem BioAssay, Johns Hopkins Ion Channel Center
Compounds with a hit are over-represented: about 1.6% of the library has one in this group of screens.
KCNQ2 block = KCNQ2 (rat) channel inhibition. CHO-K1 KCNQ2, FluxOR thallium flux, 20 min; hits give low values. B-score at 10 µM. 310,000 compounds, 1.1% hits. AID 2156;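 active = fluorescence ratio B-score at most minus 3 library SDs, with starting brightness B-score within 2 library SDs, cut at about -5.5 in these data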
KCNQ2 pot = KCNQ2 (rat) channel potentiation | B-score at 10 µM | CHO-K1 KCNQ2, FluxOR thallium flux fluorescence; hits give high values | O88943 | 310,000 compounds, 0.54% hits;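 active = fluorescence ratio B-score at least 3 SD of library B-scores, with initial fluorescence B-score within 3 of them, cut at about 5.3 in these data; same plate scores as AID 2156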;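 also: B-score of peak minus minimum over baseline fluorescence ratio after K+ and Tl+ stimulus; positive B-score means potentiation of KCNQ2 with more thallium influx and brighter signal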
Kir21 conf inh = confirmation of mouse Kir2.1 potassium channel inhibitors. shares compounds with KCNQ2 pot. 2,300 compounds, 41% hits. Tl flux remaining, % of negative control (hits give low values), % at 10 µM. Kir2.1-expressing cells, FluxOR thallium flux fluorescence; hits give low values;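 active = Primary-screen hit whose thallium flux fell at least 3 control SD below untreated wells in both duplicates, with normal baseline fluorescence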
HEK293 ctr = counter-screen for Kir2.1 inhibitors: effect in parental HEK293 cells. shares compounds with KCNQ2 pot. FluxOR thallium flux fluorescence; 0% = unstimulated blank wells. FluxOR signal as % of negative control (100 = no effect), % at 10 µM. 2,300 compounds, 19% hits. AID 2105;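 active = dye signal at least 3 control SD above or below untreated wells in both duplicates, raw fluorescence within 3, either direction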;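 also: percent is based on the flux ratio of peak minus minimum fluorescence over baseline F0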
CHO-K1 Tl ctr = counter-screen for KCNQ2 potentiators: effect in parental CHO-K1 cells. activity increase over 3SD of controls, % at 10 µM. 1,200 compounds, 43% hits. FluxOR thallium flux fluorescence; zero = vehicle mean+3SD, 100% = vehicle-minus-blank window. shares compounds with KCNQ2 pot;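 active = signal rise of at least 3 SD above the untreated control mean, in both duplicate wells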;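 also: counter screen of KCNQ2 potentiator hits so any rise reflects channel-independent effects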
KCNQ1 pot spec = human KCNQ1 counter-target activity of KCNQ2 potentiators; shares compounds with KCNQ2 pot; CHO KCNQ1 stable, FluxOR thallium flux fluorescence; beyond 3SD, as % of vehicle-control signal; activation over 3SD threshold, % at 10 µM; 1,200 compounds, 28% hits; AID 2283;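 active = fluorescence ratio rise of at least 3 SD of vehicle wells above their mean, in both replicate wells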
Target sequence (P51787 whole entry, looked up): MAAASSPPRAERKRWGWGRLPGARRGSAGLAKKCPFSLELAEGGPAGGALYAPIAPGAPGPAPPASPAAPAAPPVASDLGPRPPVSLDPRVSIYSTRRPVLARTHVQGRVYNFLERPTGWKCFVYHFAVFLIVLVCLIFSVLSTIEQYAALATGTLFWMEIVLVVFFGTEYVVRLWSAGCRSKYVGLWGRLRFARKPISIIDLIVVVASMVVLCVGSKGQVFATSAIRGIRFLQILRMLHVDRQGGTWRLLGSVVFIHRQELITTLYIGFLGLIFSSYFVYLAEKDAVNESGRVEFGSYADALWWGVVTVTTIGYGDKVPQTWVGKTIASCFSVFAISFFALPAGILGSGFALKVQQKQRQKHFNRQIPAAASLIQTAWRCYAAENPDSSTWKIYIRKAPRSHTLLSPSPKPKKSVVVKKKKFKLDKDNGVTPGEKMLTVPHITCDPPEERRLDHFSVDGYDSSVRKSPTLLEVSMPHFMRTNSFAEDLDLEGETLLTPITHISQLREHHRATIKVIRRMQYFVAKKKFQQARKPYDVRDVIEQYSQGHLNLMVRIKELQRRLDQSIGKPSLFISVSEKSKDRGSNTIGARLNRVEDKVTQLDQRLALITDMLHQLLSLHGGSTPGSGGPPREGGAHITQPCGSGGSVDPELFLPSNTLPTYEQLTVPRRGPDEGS
KCNQ2 pot conf = rat KCNQ2 channel potentiator confirmation | shares compounds with KCNQ2 pot | CHO-KCNQ2 cells, FluxOR thallium flux fluorescence | potentiation, less the hit threshold, % at 10 µM | 1,200 compounds, 68% hits | AID 2287;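 active = fluorescence ratio rising 3 SD or more over the vehicle control mean in both replicates, plus primary screen hit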;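 also: peak minus minimum thallium fluorescence divided by baseline after K/Tl stimulus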
Kir21 spec = mouse Kir2.1 off-target activity of KCNQ2 potentiators; shares compounds with KCNQ2 pot; HEK293 Kir2.1, FluxOR thallium flux fluorescence; activity over 3SD threshold, % at 10 µM; 1,200 compounds, 2% hits;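 active = fluorescence ratio rise of at least 3 SD above the vehicle-control mean, seen in both replicates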
KCNQ2 W236L MoA = potentiates the retigabine-insensitive rat KCNQ2 W236L mutant channel; shares compounds with KCNQ2 pot; CHO KCNQ2-W236L, automated patch clamp current; current increase over 3SD of negative controls (%), hits give high values, % at 25 µM; 940 compounds, 10% hits;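 active = current increase at least 3 SD of the untreated controls above them in both duplicate recordings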
Each line names hits and unclear results; the compound was inactive in the other large screens (follow-up assays come after a bar, where shown).

c1ccc(CCCNc2ncnc3nc[nH]c23)cc1	none | Kir21 conf inh inactive | HEK293 ctr inactive
C=CCc1ccc(OCCCNCc2ccccc2)c(OC)c1	none | Kir21 conf inh 41.5% | HEK293 ctr inactive
CCN(CC)C(=O)c1sc(NC(=O)C(C)C)c(C#N)c1C	none
Cc1noc(C)c1CSCC(=O)N1CCN(c2ccc(F)cc2)CC1	none (no result: KCNQ2 pot)
NS(=O)(=O)Cc1noc2ccccc12	none
Cc1ccc(OCCNC(=O)c2ccc3ccccc3n2)cc1	none (no result: KCNQ2 pot)
COc1cc(CNCCc2ccccc2)cc(Br)c1OCC(=O)Nc1ccccc1C	KCNQ2 block -7.1 | Kir21 conf inh 55% | HEK293 ctr inactive
Cc1ccc(C)c(OCc2nc3ccccc3[nH]2)c1	none (no result: KCNQ2 pot)
CC1CCCCC1NC(=O)CN1C(=O)c2ccccc2S1(=O)=O (centres undefined)	none (no result: KCNQ2 pot)
CC(=O)Nc1ccc(S(=O)(=O)NCc2nc(-c3ccccc3C)no2)cc1	none
CC1(C)OC(=O)N(c2ccccc2)C12C=Cc1cc(Br)ccc1O2 (centres undefined)	none (no result: KCNQ2 pot)
Cc1cc(C(F)(F)F)nn1Cc1n[nH]c(=S)n1-c1ccc(F)cc1	none
S=c1[nH]cnc2scc(-c3ccc(Br)cc3)c12	KCNQ2 pot 5.61 | Kir21 conf inh inactive | HEK293 ctr 194.0% | CHO-K1 Tl ctr inactive | KCNQ1 pot spec inactive | KCNQ2 pot conf inactive | Kir21 spec inactive | KCNQ2 W236L MoA inactive
CC(C)(C)OC(=O)N1CCC[C@H]1c1nnc(SCc2c(F)cccc2Cl)o1	none (no result: KCNQ2 pot)
O=C(NCc1ccco1)c1ccc(Cn2c(=O)c3ccccc3n(Cc3cccc(F)c3)c2=O)cc1	none (no result: KCNQ2 pot)
COC(=O)C1=C(C)N=C2SCCC(=O)N2C1c1ccc(OC(=O)c2ccco2)cc1 (centres undefined)	none (no result: KCNQ2 pot) | Kir21 conf inh 52.5% | HEK293 ctr inactive
CCCCCCNC(=O)CCCCCNS(=O)(=O)c1ccc(OC)cc1	none
COc1ccccc1N1CCN(C(=O)CSc2nc(C)c(Cc3ccccc3)c(=O)[nH]2)CC1	KCNQ2 pot 9.15 | Kir21 conf inh inactive | HEK293 ctr inactive | CHO-K1 Tl ctr inactive | KCNQ1 pot spec inactive | KCNQ2 pot conf 28.7 | Kir21 spec inactive | KCNQ2 W236L MoA inactive
CN1CCN(C2=Cc3ccccc3Sc3cc(F)ccc32)CC1	none (no result: KCNQ2 pot) | Kir21 conf inh 57.0% | HEK293 ctr inactive
CCOc1cc(CNCCO)cc(Br)c1OCc1cccs1	none | Kir21 conf inh 23% | HEK293 ctr inactive
N#Cc1ccc(NC(=O)CSc2cn[nH]n2)cc1	none (no result: KCNQ2 pot)
O=C(CSc1nnc(-c2ccc(Cl)cc2)n1Cc1ccco1)Nc1ccc2c(c1)OCCO2	none
Cn1cc(S(=O)(=O)N2CCN(c3cccc(C(F)(F)F)c3)CC2)c(=O)n(C)c1=O	none (no result: KCNQ2 pot)
Cc1cc(C(=O)Nc2ccccc2C)c2ccccc2n1	none (no result: KCNQ2 pot)
CN(C)c1cc(Nc2ccc(O)cc2)c([N+](=O)[O-])c2nonc12	none (no result: KCNQ2 pot)
Cc1sc2nc(CN3CCN(c4ccc(O)cc4)CC3)[nH]c(=O)c2c1C	none
Cc1cccc(C)c1NC(=O)c1ccc(-n2cnnn2)cc1	KCNQ2 pot 13.2 | Kir21 conf inh inactive | HEK293 ctr inactive | CHO-K1 Tl ctr inactive | KCNQ1 pot spec inactive | KCNQ2 pot conf inactive | Kir21 spec inactive
COc1ccc(-c2cc(-c3ccccc3)nc(Cl)n2)cc1OC	none (no result: KCNQ2 pot)
CN(C)C(CNC(C(=O)Nc1ccc(F)cc1)c1ccccc1)c1ccccc1 (centres undefined)	none (no result: KCNQ2 pot)
O=C(OC(C(=O)Nc1ccc(Cl)c(C(F)(F)F)c1)c1ccccc1)C1=COCCO1 (centres undefined)	none (no result: KCNQ2 pot)
C=CCn1c(/N=C/c2ccc(OC)cc2)nc2ccccc21	none
COc1ccccc1CNC(=O)C1Cc2cc(S(=O)(=O)N3CCCCC3)ccc2N1C(C)=O (centres undefined)	none (no result: KCNQ2 pot)
O=C(NC1CCCc2ccccc21)c1cccc(Br)c1 (centres undefined)	none (no result: KCNQ2 pot)
Cc1cccc(CN2CCc3c([nH]c4ccccc34)C2)c1	none | Kir21 conf inh 43% | HEK293 ctr inactive
COc1ccccc1NC(=O)CCS(=O)(=O)c1cc2c(cc1Cl)NC(=O)CO2	none
CN1CCN(C(=O)C2=C[C@@H](C3CCCCC3)C[C@@H](OCCCCO)O2)CC1	none (no result: KCNQ2 pot)
O=C(CSc1nc(O)cc(=O)[nH]1)N1c2ccccc2CCc2ccccc21	none
Cc1ccc(C(=O)c2ccc(C)cc2)cc1	none (no result: KCNQ2 pot)
COc1ccc(-c2ccc(-c3nnc(-c4cc(OC)ccc4OC)o3)cc2)cc1	none
C=CCNCCCCOc1c(Cl)cc(C)cc1Br	none | Kir21 conf inh 35.0% | HEK293 ctr inactive
CCCN(CCC)C(=S)NC(=O)c1ccc(Cl)cc1Cl	KCNQ2 pot 16 | Kir21 conf inh inactive | HEK293 ctr 394% | CHO-K1 Tl ctr inactive | KCNQ1 pot spec inactive | KCNQ2 pot conf 67 | Kir21 spec inactive | KCNQ2 W236L MoA inactive
CCOC(=O)C1=C(C)N=c2s/c(=C\c3ccc(C(=O)O)cc3)c(=O)n2C1c1ccc(F)cc1 (centres undefined)	KCNQ2 pot 7 | Kir21 conf inh inactive | HEK293 ctr inactive | CHO-K1 Tl ctr 11 | KCNQ1 pot spec inactive | KCNQ2 pot conf inactive | Kir21 spec inactive | KCNQ2 W236L MoA inactive
COc1ccc(-c2csc(NC(=O)c3ccc(C(C)(C)C)cc3)c2C(=O)O)cc1	KCNQ2 pot 6.5 | Kir21 conf inh inactive | HEK293 ctr inactive | CHO-K1 Tl ctr inactive | KCNQ1 pot spec inactive | KCNQ2 pot conf inactive | Kir21 spec inactive
CCCn1c(=O)c2sccc2n2c(CCCC(=O)NCC3CCCO3)nnc12 (centres undefined)	none
CCCCOc1ccc(CCC(=O)N/N=C/c2ccco2)cc1	KCNQ2 pot 9.1 | Kir21 conf inh inactive | HEK293 ctr inactive | CHO-K1 Tl ctr 47.1 | KCNQ1 pot spec 65.4 | KCNQ2 pot conf 33.3 | Kir21 spec inactive | KCNQ2 W236L MoA inactive
O=C(Nc1ccc(Br)cc1)c1ccc(-n2cnnn2)cc1	none
Cc1cccc(-c2nc(CN3CCCC(C(=O)NC4CCCC4)C3)c(C)o2)c1 (centres undefined)	none (no result: KCNQ2 pot)
